In PubChem BioAssay (EPA / NIEHS) one finds outcome and AC50 data, which are given here for 39 compounds.

Assay [1] is described as follows: APR_HepG2_CellCycleArrest_1hr: Apredica 1-hour HepG2 Assay for Cell Cycle Arrest (AID 2282666). As to conditions: high-content imaging, actives raise or lower the signal. A digest of the protocol:
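HepG2 cells exposed for 1 h to 0.39–200 uM compound (0.5% DMSO). Fixed, Hoechst-stained nuclei imaged by ArrayScan; DNA content quantified by Cell Cycle analysis; bidirectional fit against DMSO.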

Assay [2] can be described thus: APR_HepG2_CellLoss_1hr: Apredica 1-hour HepG2 Assay for Cell Loss (AID 2282668).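 Also: curves fitted both ways against DMSO so gain or loss of cells counts.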 To be noted: high-content imaging. A digest of the protocol:
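HepG2 cells were treated for 1 h with compound at 0.39–200 uM, in duplicate, in 0.5% DMSO. After formaldehyde fixation, Hoechst 33342-stained nuclei were imaged on an ArrayScan to count cells. Data were fitted bidirectionally versus DMSO.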

A short description of assay [3]: APR_HepG2_MicrotubuleCSK_1hr: Apredica 1-hour HepG2 Assay for Microtubule CSK Stabilty (AID 2282669). To be noted: HepG2 microtubule cytoskeleton imaging, actives raise or lower the signal. A digest of the protocol: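 HepG2 cells exposed 1 h to 0.39–200 uM compound (0.5% DMSO, duplicates), then formaldehyde-fixed, permeabilized and immunostained for alpha-tubulin with Hoechst nuclei. Imaged by ArrayScan high-content analysis; bidirectional fit versus DMSO.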

A short description of assay [4]: APR_HepG2_p53Act_1hr: Apredica 1-hour HepG2 Assay for p53 Activation (AID 2282671). As to conditions: high-content imaging, actives raise or lower the signal. A digest of the protocol: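 HepG2 cells treated 1 h with compound at 0.39–200 uM (10 concentrations, duplicate) in 0.5% DMSO. Formaldehyde-fixed, permeabilised cells immunostained for p53 with Hoechst 33342; high-content imaging, bidirectional fit versus DMSO.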

Assay [5] is described as follows: APR_HepG2_MitoticArrest_1hr: Apredica 1-hour HepG2 Assay for Mitotic Arrest (AID 2282672). As to conditions: high-content imaging, actives raise or lower the signal. The method, boiled down: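 HepG2 cells exposed 1 hr to compounds at 0.39–200 uM (0.5% v/v DMSO final), then fixed in 3.7% formaldehyde and immunostained for phospho-histone H3 with Hoechst 33342. Mitotic arrest scored by automated fluorescence imaging, fitted bidirectionally versus DMSO.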

Assay [6] is described as follows: APR_HepG2_CellCycleArrest_24hr: Apredica 24-hour HepG2 Assay for Cell Cycle Arrest (AID 2282905).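 Also: cell cycle arrest scored as ratio of 2N to 4N nuclear DNA content.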 To be noted: imaging, actives raise or lower the signal. The method, boiled down:
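Compounds at 0.39–200 uM (0.5% DMSO) for 24 h, then fixed and Hoechst 33342 stained. Cell-cycle analysis of nuclear DNA content by high-content imaging, fitted bidirectionally versus DMSO.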

Assay [7] is described as follows: APR_HepG2_NuclearSize_1hr: Apredica 1-hour HepG2 Assay for Nuclear Size (AID 2282670). As to conditions: high-content imaging, actives raise or lower the signal. A digest of the protocol: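 HepG2 cells dosed 1 hr with 0.39–200 uM compound (0.5% DMSO), formaldehyde-fixed, Hoechst 33342-stained and imaged at 20x; nuclear diameter from nuclear stain, fitted bidirectionally against DMSO.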

Assay [8] in a line: APR_HepG2_MitoMass_1hr: Apredica 1-hour HepG2 Assay for Mitochondrial Mass (AID 2282674). As to conditions: high-content imaging, actives raise or lower the signal. A digest of the protocol: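 HepG2 cells dosed 1 hr with 0.39-200 uM compound (0.5% DMSO), duplicate wells. Mitochondria stained with 250 nM MitoTracker Red CMXRos for 30 min before formaldehyde fixation, imaged at 20x by ArrayScan; bidirectional fit versus DMSO.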

Assay [9] is described as follows: APR_HepG2_MitoMembPot_1hr: Apredica 1-hour HepG2 Assay for Mitochondrial Membrane Potential (AID 2282675). To be noted: imaging, actives raise or lower the signal. A digest of the protocol:
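HepG2 cells dosed 1 hour with 0.39–200 uM compound in duplicate, 0.5% DMSO final. MitoTracker Red CMXRos (250 nM, 30 min) loaded before formaldehyde fixation; fluorescence quantified by high-content imaging, bidirectional fitting versus DMSO.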

Assay [10] in a line: APR_HepG2_P-H2AX_1hr: Apredica 1-hour HepG2 Assay for H2AX Phosphorylation (AID 2282673). As to conditions: high-content imaging, actives raise or lower the signal. The method, boiled down:
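HepG2 dosed 1 hr at 0.39-200 uM (0.5% DMSO final), duplicate. Fixed in 3.7% formaldehyde, Triton permeabilized, immunostained for phospho-histone H2A.x (1:200) with Hoechst 33342; ArrayScan 20x imaging, bidirectional fit vs DMSO.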

Activity calls are given as the source filed them. The calls were made as follows: active = hit-call score of the fitted dose curve at least 0.9, where 1 is the maximum; inactive = score below 0.9.

Take `CCOP(=O)(OCC)Oc1cc(C)nc(C(C)C)n1`: the compound was classed as inactive in assay [1], in assay [2], in assay [3], in [4], in assay [5] and in [6].
On to `CCOP(=S)(OCC)SCCSCC`, for which the compound was called inactive in assay [1], in assay [2], in [7], in assay [4], in assay [5] and in [8]. In addition, the result in assay [9] and in [6] was inactive.
With `CCCCN(CC)c1c([N+](=O)[O-])cc(C(F)(F)F)cc1[N+](=O)[O-]`, the result in assay [1], in assay [2], in assay [3], in assay [7], in [5] and in assay [10] was inactive. The half-maximal activity concentration (AC50) in assay [6] was 99.3 µM (active).
For `CCCOCC(=Nc1ccc(Cl)cc1C(F)(F)F)n1ccnc1`, the result in assay [1], in assay [7], in assay [5], in [10] and in [6] was inactive.
As to `CCOC(=O)COc1cc(-c2nn(C)c(OC(F)F)c2Cl)c(F)cc1Cl`, the compound was classed as inactive in assay [1], in [7], in assay [5], in assay [10], in [9] and in assay [6].
`CCc1cnc(C2=NC(C)(C(C)C)C(=O)N2)c(C(=O)O)c1` (stereo not given): the outcome in assay [1], in assay [5], in [10], in assay [8] and in assay [6] was inactive.
On to `CCOP(=S)(OCC)Oc1ccc2c(C)c(Cl)c(=O)oc2c1`, for which the outcome in assay [1], in assay [5] and in assay [6] was inactive.
For `O=c1ccc(=O)[nH][nH]1`, the result in [1], in [3], in [5], in assay [10], in assay [8] and in assay [9] was inactive. For the same compound, the compound was classed as inactive in [6].
`CNC(=O)Oc1cccc2c1OC(C)(C)O2`: the result in assay [1], in assay [3], in assay [5], in [8] and in assay [9] was inactive. Also, the half-maximal activity concentration (AC50) in [6] is 127 µM (active).
For `CSc1nnc(C(C)(C)C)c(=O)n1N`, the result in assay [1], in assay [5], in [10] and in assay [6] was inactive.
`CCOC(=O)CC(SP(=O)(OC)OC)C(=O)OCC` (stereo not given): the call in [1], in assay [3], in assay [7], in [5] and in assay [6] was inactive.
For the compound `C#CCC1=C(C)C(OC(=O)C2C(C=C(C)C)C2(C)C)CC1=O` (stereo not given), the call in assay [1], in [3] and in [5] was inactive. In addition, the concentration at half-maximal activity (AC50) in assay [6] was 151 µM (active).
`CN1COCN(Cc2cnc(Cl)s2)C1=N[N+](=O)[O-]`: the compound was classed as inactive in assay [1], in [7], in assay [5], in [8] and in [6].
With `COP(=O)(OC)OC(Br)C(Cl)(Cl)Br` (stereo not given), the compound was called inactive in assay [1], in assay [5], in assay [9] and in assay [6].
Regarding `CCc1cccc(C)c1N(C(=O)CCl)C(C)COC` (stereo not given), the compound was classed as inactive in [1], in [3], in assay [5], in assay [8], in assay [9] and in assay [6].
As to `CCC(=NOC/C=C/Cl)C1=C(O)CC(C2CCOCC2)CC1=O` (stereo not given), the call in assay [1], in [5], in [10] and in assay [6] was inactive.
As to `CC(=NC#N)N(C)Cc1ccc(Cl)nc1`, the compound was classed as inactive in assay [1], in assay [7], in assay [5], in assay [8], in [9] and in [6].
Consider `COc1ccc(C(=CC(=O)N2CCOCC2)c2ccc(Cl)cc2)cc1OC`, for which the compound was called inactive in assay [1], in assay [5], in assay [10] and in assay [6].
Take `CCCSP(=O)(OCC)Oc1ccc(Br)cc1Cl` (stereo not given): the outcome in assay [1], in assay [3], in assay [5] and in assay [6] was inactive.
As for `C[N+]1(C)CCCCC1`, the compound was called inactive in assay [1], in [4], in [5] and in assay [6].
As to `O=C(O)c1cc(Oc2ccc(C(F)(F)F)cc2Cl)ccc1[N+](=O)[O-]`, the compound was classed as inactive in [1], in assay [7], in assay [5], in [8], in assay [9] and in assay [6].
Take `C#CC(C)(C)NC(=O)c1cc(Cl)cc(Cl)c1`: the outcome in [1], in assay [7], in assay [4], in [5], in assay [9] and in assay [6] was inactive.
In the case of `CCOP(=S)(OCC)Oc1ccc([N+](=O)[O-])cc1`, the result in [1], in assay [7], in assay [5], in assay [8], in assay [9] and in assay [6] was inactive.
Consider `O=[N+]([O-])c1cc(C(F)(F)F)c(Cl)c([N+](=O)[O-])c1Nc1ncc(C(F)(F)F)cc1Cl`, for which the outcome in [1] and in assay [5] was inactive. Besides, the half-maximal activity concentration (AC50) in assay [10] is 21.6 µM (active); in assay [9], 15 µM (active); in assay [6], 1.37 µM (active).
For `CC(Oc1cccc(Cl)c1)C(=O)O` (stereo not given), the compound was classed as inactive in assay [1], in assay [7], in [5] and in assay [6].
`CNC(=O)ON=C(C)SC`: the compound was called inactive in assay [1], in assay [7], in assay [5], in assay [10], in assay [8] and in assay [6].
On to `CCCCOC(=O)[C@@H](C)Oc1ccc(Oc2ccc(C#N)cc2F)cc1`, for which the outcome in assay [1], in assay [3], in assay [5], in assay [8] and in assay [9] was inactive. Besides, the AC50 in assay [6] is 96.9 µM (active).
With `CN(C)NC(=O)CCC(=O)O`, the outcome in assay [1], in assay [4], in [5], in [9] and in assay [6] was inactive.
For `Cc1ccn2nc(S(=O)(=O)Nc3c(F)cccc3F)nc2n1`, the result in [1], in [5], in assay [10], in assay [8] and in [6] was inactive.
Turning to `COP(=O)(OC)C(O)C(Cl)(Cl)Cl` (stereo not given), the outcome in assay [1], in assay [3], in [4], in [5], in [8] and in assay [9] was inactive. Moreover, the AC50 in assay [6] is 164 µM (active).
For `CNc1cnn(-c2cccc(C(F)(F)F)c2)c(=O)c1Cl`, the outcome in assay [1], in assay [7], in assay [4], in assay [5], in assay [10] and in [6] was inactive.
As for `CCc1cccc(CC)c1N(COC)C(=O)CCl`, the compound was classed as inactive in [1], in assay [3], in assay [5] and in [10]. For the same compound, in assay [6], the AC50 was 60.9 µM (active).
Consider `Cc1cc(C2CC2)nc(Nc2ccccc2)n1`, for which the outcome in [1], in assay [5], in [8] and in [6] was inactive.
`CCOP(=O)(NC(C)C)Oc1ccc(SC)c(C)c1` (stereo not given): the outcome in [1], in [7], in [4], in assay [5], in [8] and in [6] was inactive.
In the case of `C[Si](Cn1cncn1)(c1ccc(F)cc1)c1ccc(F)cc1`, the compound was classed as inactive in assay [1], in assay [4], in assay [5], in [10], in assay [8] and in [6].
As for `Nc1nc(N)nc(NC2CC2)n1`, the compound was called inactive in [1], in assay [7], in [5], in [9] and in assay [6].
Consider `CCOP(=S)(OCC)Oc1cc(C)nc(C(C)C)n1`, for which the outcome in assay [1], in assay [7], in [4], in assay [5], in [10] and in assay [9] was inactive. Also, the result in [6] was inactive.
`CNC(=O)ON=C(SC)C(=O)N(C)C`: the outcome in assay [1], in assay [3], in assay [5], in [10], in [9] and in assay [6] was inactive.
Turning to `FC(F)C(F)(F)OCC(Cn1cncn1)c1ccc(Cl)cc1Cl` (stereo not given), the compound was called inactive in assay [1], in assay [3], in assay [5], in assay [10], in [8] and in assay [6].

By AC50 is commonly meant the concentration giving half of the maximal activity seen.
